# According to PubChem BioAssay (NCATS):
# Results filed as inconclusive are left out. Where a call stands in place of a potency, no number is given. The source made the active and inactive calls. Unless noted, calls follow the shape of the full dose curve.
# How the values were obtained:
# [1] = target: Alpha-galactosidase (Coffea arabica) (UniProt Q42656); test: Counterscreen for Glucocerebrosidase Inhibitors: qHTS Assay for Coffee Bean alpha-Galactosidase at pH 5.9 (AID 998; active = well fitted curve in the direction sought with a large enough effect; an effect the other way counts as inactive or inconclusive)
# How it was run: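 In 50 mM citric acid pH 5.9 with 0.005% Tween-20, coffee bean enzyme hydrolyses 80 uM 4-MU alpha-D-galactopyranoside over 20 min at RT. Activity is normalized to controls; AC50 comes from Hill-modelled concentration-response data.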
# [2] = Inducers of the Endoplasmic Reticulum Stress Response (ERSR) in human glioma: Validation (AID 504836; active = well fitted curve in the direction sought with a large enough effect; an effect the other way counts as inactive or inconclusive)
# How it was run: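 Stably transfected U87-MG human glioma cells carrying a GRP78-based luminescent sensor were seeded at 1000 cells/well, pin-dosed with compounds and incubated 16 h. Luciferase reagent was then added, and end-point luminescence was read after 10 min at room temperature.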
# [3] = qHTS for Inhibitors of the Functional Ribonucleoprotein Complex (vRNP) of Lassa (LASV) Arenavirus: LASV Primary Screen - GLuc reporter signal (AID 1347082; calls by dose curve; tested in HEK293 reporter line; also: nearly all actives have a fitted effect of over 60% in size)
# [4] = qHTS for Inhibitors of the Functional Ribonucleoprotein Complex (vRNP) of Lassa (LASV) Arenavirus: Viability assay - alamar blue signal for LASV Primary Screen (AID 1347083; calls by dose curve; tested in HEK293 reporter line; also: nearly all actives have a fitted effect of over 80% in size)
# [5] = qHTS for Inhibitors of the Functional Ribonucleoprotein Complex (vRNP) of Lymphocytic Choriomeningitis Arenaviruses (LCMV): Viability assay - alamar blue signal for LCMV Primary Screen (AID 1347085; calls by dose curve; tested in HEK293 reporter line; also: nearly all actives have a fitted effect of over 80% in size)
# [6] = target: Nucleoprotein (Lymphocytic choriomeningitis virus (strain Armstrong)) (UniProt P09992); test: qHTS for Inhibitors of the Functional Ribonucleoprotein Complex (vRNP) of Lymphocytic Choriomeningitis Arenaviruses (LCMV): LCMV Primary Screen - GLuc reporter signal (AID 1347086); also: nearly all actives have a fitted effect of over 70% in size
# [7] = target: Bile acid receptor (Homo sapiens) (UniProt Q96RI1); test: qHTS assay for small molecule agonists of farnesoid X receptor signaling (AID 588527); conditions: HEK293T FXR-UAS-bla, beta-lactamase ratio, 16 h; activation: stronger effect = higher value
# How it was run: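 Quantitative HTS used FXR-UAS-bla HEK293T cells with 16 h compound incubation at 37 C. EC50 values came from concentration-response curves normalized to chenodeoxycholic acid.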
# [8] = target: Peroxisome proliferator-activated receptor delta (Homo sapiens) (UniProt Q03181); test: qHTS assay for small molecule agonists of peroxisome proliferator-activated receptor delta signaling (AID 588534)
# How it was run: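 Titration series tested in agonist mode on beta-lactamase reporter cells; 18 hrs at 37 C after a 5 hr pre-incubation. Readout: CCF4 fluorescence, 2 hrs RT. Hill equation gives EC50 and maximal response.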
# [9] = target: Alpha-galactosidase (Coffea arabica) (UniProt Q42656); test: Counterscreen for Glucocerebrosidase Inhibitors: qHTS Assay for Coffee Bean alpha-Galactosidase at pH 4.5 (AID 957; active = well fitted curve in the direction sought with a large enough effect; an effect the other way counts as inactive or inconclusive)
# How it was run: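 Fluorogenic read-out: 4-methylumbelliferone at Ex 365/Em 440 nm after NaOH/glycine stop (pH 10). Enzyme 2 nM, 4-MU-alpha-galactoside 80 uM, citrate buffer pH 4.5, 20 min RT; normalized to no-enzyme and enzyme controls.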
# [10] = qHTS profiling of the MIPE4 collection as inhibitors of Plasmodium falciparum (3D7) proliferation (AID 743344; call rule not given here); conditions: P. falciparum 3D7 in erythrocytes, SYBR Green DNA fluorescence, 72 h; at 28.5 µM (top of the series) unless noted
# How it was run: (§1)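 Parasite DNA was quantified by SYBR Green I fluorescence (ex 485, em 535 nm) after overnight lysis in saponin/Triton buffer at room temperature. Cultures at 0.3% parasitemia and 2.5% hematocrit were first exposed to compound for 72 h at 37 C; signals were normalised to artemisinin (0.29 uM) and vehicle wells.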
# [11] = qHTS profiling of the MIPE4 collection as inhibitors of Plasmodium falciparum (DD2) proliferation (AID 743345; call rule not given here); conditions: P. falciparum Dd2 in erythrocytes, SYBR Green DNA, 72 h; at 28.5 µM (top of the series) unless noted
# How it was run: as §1
# [12] = qHTS profiling of the MIPE4 collection as inhibitors of Plasmodium falciparum (DD2) proliferation (Rep 2) (AID 743346; call rule not given here); conditions: P. falciparum Dd2 in erythrocytes, SYBR Green DNA, 72 h; at 28.5 µM (top of the series) unless noted
# How it was run: as §1
# [13] = target: Voltage-gated inwardly rectifying potassium channel KCNH2 (Homo sapiens) (UniProt Q12809); test: qHTS Assay for Small Molecule Inhibitors of the Human hERG Channel Activity (AID 588834; active = well fitted curve in the direction sought with a large enough effect; an effect the other way counts as inactive or inconclusive;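 also: top concentration of the series differs between compounds; lower thallium flux fluorescence means stronger hERG block; nearly all actives have a fitted effect of over 50% in size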)
# How it was run: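 Thallium serves as surrogate for K+ influx through BacMam-delivered hERG in U2OS cells. Compounds are added for about 10 minutes after dye loading; stimulation buffer then starts flux, monitored kinetically on FDSS.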
# [14] = target: Luciferin 4-monooxygenase (Photinus pyralis) (UniProt P08659); test: Biochemical firefly luciferase enzyme assay for NPC (AID 624030; active = well fitted curve in the direction sought with a large enough effect; an effect the other way counts as inactive or inconclusive;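 also: purified P. pyralis luciferase at 10 nM with luciferin and ATP substrate; nearly all actives have a fitted effect of over 70% in size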)
# How it was run: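 Counter-screen for direct inhibition of the luciferase enzyme by approved-drug library compounds, run at 10 nM enzyme in 50 mM Tris acetate (final). Luminescence was read within 5 min of enzyme-buffer addition and normalized to PTC124 versus DMSO (0%).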
# Chain of Peroxisome proliferator-activated receptor delta (Homo sapiens) (Q03181 whole entry, looked up): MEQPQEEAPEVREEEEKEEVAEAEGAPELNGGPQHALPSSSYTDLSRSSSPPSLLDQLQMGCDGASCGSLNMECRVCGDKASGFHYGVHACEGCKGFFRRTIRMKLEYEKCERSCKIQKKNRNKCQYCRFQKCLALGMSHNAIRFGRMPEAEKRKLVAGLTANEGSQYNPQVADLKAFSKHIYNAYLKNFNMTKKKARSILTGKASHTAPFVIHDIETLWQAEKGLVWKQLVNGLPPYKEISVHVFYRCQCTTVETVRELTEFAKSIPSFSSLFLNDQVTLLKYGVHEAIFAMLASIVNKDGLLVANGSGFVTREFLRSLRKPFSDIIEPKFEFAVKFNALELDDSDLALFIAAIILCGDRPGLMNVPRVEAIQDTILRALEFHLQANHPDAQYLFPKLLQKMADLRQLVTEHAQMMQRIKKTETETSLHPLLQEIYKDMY
# Chain of Nucleoprotein (Lymphocytic choriomeningitis virus (strain Armstrong)) (P09992 whole entry, looked up): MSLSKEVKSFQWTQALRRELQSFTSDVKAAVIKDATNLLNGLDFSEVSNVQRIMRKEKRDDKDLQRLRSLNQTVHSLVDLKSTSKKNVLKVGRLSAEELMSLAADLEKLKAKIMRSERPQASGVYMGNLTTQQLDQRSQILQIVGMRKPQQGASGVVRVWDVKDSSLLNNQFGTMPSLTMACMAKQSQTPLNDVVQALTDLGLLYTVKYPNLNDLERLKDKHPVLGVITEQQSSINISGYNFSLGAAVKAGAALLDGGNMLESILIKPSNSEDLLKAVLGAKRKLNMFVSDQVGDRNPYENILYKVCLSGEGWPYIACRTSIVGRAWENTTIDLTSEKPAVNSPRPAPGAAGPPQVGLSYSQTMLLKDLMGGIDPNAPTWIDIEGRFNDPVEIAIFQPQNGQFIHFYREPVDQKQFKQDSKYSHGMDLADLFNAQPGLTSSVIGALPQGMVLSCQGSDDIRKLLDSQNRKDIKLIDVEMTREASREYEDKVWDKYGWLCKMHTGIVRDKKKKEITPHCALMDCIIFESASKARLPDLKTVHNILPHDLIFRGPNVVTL
# Chain of Alpha-galactosidase (Coffea arabica) (Q42656 whole entry, looked up): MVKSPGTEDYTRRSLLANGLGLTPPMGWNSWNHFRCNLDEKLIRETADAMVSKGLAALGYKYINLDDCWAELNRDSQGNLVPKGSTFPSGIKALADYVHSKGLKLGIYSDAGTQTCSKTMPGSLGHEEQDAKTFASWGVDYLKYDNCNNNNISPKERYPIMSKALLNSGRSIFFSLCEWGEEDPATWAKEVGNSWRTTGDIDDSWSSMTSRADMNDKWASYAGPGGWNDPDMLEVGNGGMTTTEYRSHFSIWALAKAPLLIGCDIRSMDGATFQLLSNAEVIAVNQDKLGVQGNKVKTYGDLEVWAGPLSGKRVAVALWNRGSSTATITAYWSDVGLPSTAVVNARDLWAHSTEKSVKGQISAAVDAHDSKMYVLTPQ
# Chain of Bile acid receptor (Homo sapiens) (Q96RI1 whole entry, looked up): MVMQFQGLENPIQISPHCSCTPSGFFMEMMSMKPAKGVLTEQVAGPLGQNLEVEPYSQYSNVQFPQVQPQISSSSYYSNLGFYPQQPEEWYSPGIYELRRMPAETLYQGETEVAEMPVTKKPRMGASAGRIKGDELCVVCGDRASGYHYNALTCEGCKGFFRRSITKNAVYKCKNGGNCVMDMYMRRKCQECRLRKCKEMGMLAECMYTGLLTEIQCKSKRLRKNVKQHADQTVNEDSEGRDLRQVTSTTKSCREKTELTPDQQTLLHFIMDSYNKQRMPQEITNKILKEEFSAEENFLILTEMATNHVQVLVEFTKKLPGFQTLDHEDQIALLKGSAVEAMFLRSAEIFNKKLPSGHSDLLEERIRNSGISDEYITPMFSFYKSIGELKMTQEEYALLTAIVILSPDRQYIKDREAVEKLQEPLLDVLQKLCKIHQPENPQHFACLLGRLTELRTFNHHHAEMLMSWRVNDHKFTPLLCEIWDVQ
# Chain of Voltage-gated inwardly rectifying potassium channel KCNH2 (Homo sapiens) (Q12809 whole entry, looked up): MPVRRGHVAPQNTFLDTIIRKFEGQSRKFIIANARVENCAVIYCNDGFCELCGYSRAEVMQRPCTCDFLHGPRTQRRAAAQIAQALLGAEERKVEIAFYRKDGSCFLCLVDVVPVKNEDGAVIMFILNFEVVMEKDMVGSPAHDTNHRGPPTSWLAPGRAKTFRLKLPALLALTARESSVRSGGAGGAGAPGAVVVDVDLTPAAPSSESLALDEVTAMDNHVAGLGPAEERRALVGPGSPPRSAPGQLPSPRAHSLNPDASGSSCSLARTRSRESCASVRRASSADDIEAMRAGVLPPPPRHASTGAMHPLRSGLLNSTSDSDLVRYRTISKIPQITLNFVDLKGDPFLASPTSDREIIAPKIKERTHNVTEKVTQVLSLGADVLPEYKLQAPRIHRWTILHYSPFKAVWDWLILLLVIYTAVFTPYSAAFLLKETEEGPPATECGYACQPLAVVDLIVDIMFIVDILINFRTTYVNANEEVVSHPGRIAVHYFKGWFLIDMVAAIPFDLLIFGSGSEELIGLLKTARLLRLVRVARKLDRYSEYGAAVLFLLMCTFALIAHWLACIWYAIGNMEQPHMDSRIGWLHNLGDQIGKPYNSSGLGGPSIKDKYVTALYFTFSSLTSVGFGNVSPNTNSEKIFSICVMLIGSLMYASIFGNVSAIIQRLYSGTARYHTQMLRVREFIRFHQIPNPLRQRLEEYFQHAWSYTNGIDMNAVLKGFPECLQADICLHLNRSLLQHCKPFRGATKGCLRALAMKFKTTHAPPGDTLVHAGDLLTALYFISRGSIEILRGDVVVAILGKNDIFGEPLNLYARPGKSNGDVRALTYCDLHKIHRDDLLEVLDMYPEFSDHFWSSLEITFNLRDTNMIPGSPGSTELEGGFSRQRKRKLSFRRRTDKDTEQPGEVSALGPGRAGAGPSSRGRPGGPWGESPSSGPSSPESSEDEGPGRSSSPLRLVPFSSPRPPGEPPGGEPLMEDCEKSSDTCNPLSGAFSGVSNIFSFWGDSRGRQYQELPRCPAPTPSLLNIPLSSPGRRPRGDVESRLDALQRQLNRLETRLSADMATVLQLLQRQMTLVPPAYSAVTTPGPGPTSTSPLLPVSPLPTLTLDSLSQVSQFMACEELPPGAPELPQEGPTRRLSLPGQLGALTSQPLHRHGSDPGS
# Chain of Luciferin 4-monooxygenase (Photinus pyralis) (P08659 whole entry, looked up): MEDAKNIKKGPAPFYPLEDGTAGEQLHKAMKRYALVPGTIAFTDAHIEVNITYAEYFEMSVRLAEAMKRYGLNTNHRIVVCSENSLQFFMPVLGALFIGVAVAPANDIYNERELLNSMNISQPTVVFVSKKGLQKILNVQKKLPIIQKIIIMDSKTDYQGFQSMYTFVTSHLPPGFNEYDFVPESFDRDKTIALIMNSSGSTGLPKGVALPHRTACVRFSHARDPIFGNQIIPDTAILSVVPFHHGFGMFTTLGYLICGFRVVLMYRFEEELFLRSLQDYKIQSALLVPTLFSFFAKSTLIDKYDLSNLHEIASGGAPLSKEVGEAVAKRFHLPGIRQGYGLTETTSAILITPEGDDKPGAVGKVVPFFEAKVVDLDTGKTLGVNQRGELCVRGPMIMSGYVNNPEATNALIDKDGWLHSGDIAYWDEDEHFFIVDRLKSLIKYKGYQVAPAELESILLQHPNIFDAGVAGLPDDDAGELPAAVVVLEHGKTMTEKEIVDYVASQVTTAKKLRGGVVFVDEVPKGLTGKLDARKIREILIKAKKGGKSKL
smiles,measurement,setting,value
N=C(N)SCCc1ccc(CCSC(=N)N)cc1,outcome,[1],inactive
same,outcome,[2],inactive
same,Potency,[3],inactive
same,Potency,[4],inactive
same,Potency,[5],inactive
same,Potency,[6],inactive
COC(=O)c1ccc(C)cc1,activation,[7],-0.0429% (inactive)
same,Potency,[8],inactive
same,Potency,[3],inactive
same,Potency,[4],inactive
same,Potency,[5],inactive
same,Potency,[6],inactive
CN=c1nc(-c2ccccc2)n(-c2ccccc2)s1,outcome,[9],inactive
same,outcome,[1],inactive
same,outcome,[2],inactive
same,Potency,[3],inactive
same,Potency,[4],inactive
same,Potency,[5],inactive
same,Potency,[6],inactive
CCN1C(=O)C=CC1=O,outcome,[9],inactive
same,outcome,[1],inactive
same,outcome,[2],inactive
same,Potency,[3],inactive
same,Potency,[4],inactive
same,Potency,[5],inactive
same,Potency,[6],inactive
CCC(CC)[C@H](NC(C)=O)[C@@H]1[C@H](O)[C@@H](C(=O)O)C[C@@H]1N=C(N)N,"parasite growth, % of DMSO control",[10],81.5%
same,"parasite growth remaining, % of DMSO control (lower = more inhibition)",[11],98.5%
same,"parasite growth, % of control (lower = inhibition)",[12],112%
same,Potency,[3],inactive
same,Potency,[4],inactive
same,Potency,[5],inactive
same,Potency,[6],inactive
CC(C)OC(=O)[C@H](C)N[P@](=O)(OC[C@H]1O[C@@H](n2ccc(=O)[nH]c2=O)[C@](C)(F)[C@H]1O)Oc1ccccc1,"parasite growth, % of DMSO control",[10],62.8%
same,"parasite growth remaining, % of DMSO control (lower = more inhibition)",[11],95.7%
same,"parasite growth, % of control (lower = inhibition)",[12],78.3%
same,Potency,[3],inactive
same,Potency,[4],inactive
same,Potency,[5],inactive
same,Potency,[6],inactive
C=CCCCCCCCCC=O,Potency,[8],inactive
same,Potency,[3],inactive
same,Potency,[4],inactive
same,Potency,[5],inactive
same,Potency,[6],inactive
O=C(O)/C=C/C(=O)O,Potency,[8],inactive
same,Potency,[13],inactive
same,Potency,[14],inactive
same,Potency,[3],inactive
same,Potency,[4],inactive
same,Potency,[5],inactive
same,Potency,[6],inactive
CC(C)CCCCCCCCCCCCCCC(=O)O,Potency,[8],inactive
same,Potency,[3],inactive
same,Potency,[4],inactive
same,Potency,[5],inactive
same,Potency,[6],inactive
OCCO,activation,[7],1.31% (inactive)
same,Potency,[8],inactive
same,Potency,[3],inactive
same,Potency,[4],inactive
same,Potency,[5],inactive
same,Potency,[6],inactive
CCCCCCCCCCCCCCC,Potency,[8],inactive
same,Potency,[3],inactive
same,Potency,[4],inactive
same,Potency,[5],inactive
same,Potency,[6],inactive
CCCCCCC(=O)O,activation,[7],-0.812% (inactive)
same,Potency,[8],inactive
same,Potency,[3],inactive
same,Potency,[4],inactive
same,Potency,[5],inactive
same,Potency,[6],inactive
CC/C=C\CCOC(=O)c1ccccc1O,Potency,[8],inactive
same,Potency,[3],inactive
same,Potency,[4],inactive
same,Potency,[5],inactive
same,Potency,[6],inactive
CC(=O)OC/C=C(\C)CCC=C(C)C,Potency,[8],inactive
same,Potency,[3],inactive
same,Potency,[4],inactive
same,Potency,[5],inactive
same,Potency,[6],inactive
O=C1CCc2ccccc2O1,Potency,[8],inactive
same,Potency,[3],inactive
same,Potency,[4],inactive
same,Potency,[5],inactive
same,Potency,[6],inactive
CC(=O)N[C@H]1[C@@H]([C@H](O)[C@H](O)CO)OC(C(=O)O)=C[C@@H]1N=C(N)N,"parasite growth, % of DMSO control",[10],96.2%
same,"parasite growth remaining, % of DMSO control (lower = more inhibition)",[11],100%
same,"parasite growth, % of control (lower = inhibition)",[12],142%
same,Potency,[3],inactive
same,Potency,[4],inactive
same,Potency,[5],inactive
same,Potency,[6],inactive
